# Test results reported in PMC7862700, “An all-to-all approach to the identification of sequence-specific readers for epigenetic DNA modifications on cytosine”.
# Assays:
# Assay in all cases: DAPPL (digital affinity profiling via proximity ligation, sequencing); 10 mM Tris-HCl pH 7.5, 50 mM NaCl, 1 mM DTT, 4% glycerol, room temperature, 30 min; GST-TFs on glutathione beads, 16-mer random dsDNA library, 0.1% formaldehyde crosslink after washing; high values mean tight binding
# [1] = molecular target: T1, FLI1 (Homo sapiens, UniProt Q01543 1-452); conditions: protein: recombinant; tags: N-terminal GST; dsDNA, one strand shown
# T1 sequence: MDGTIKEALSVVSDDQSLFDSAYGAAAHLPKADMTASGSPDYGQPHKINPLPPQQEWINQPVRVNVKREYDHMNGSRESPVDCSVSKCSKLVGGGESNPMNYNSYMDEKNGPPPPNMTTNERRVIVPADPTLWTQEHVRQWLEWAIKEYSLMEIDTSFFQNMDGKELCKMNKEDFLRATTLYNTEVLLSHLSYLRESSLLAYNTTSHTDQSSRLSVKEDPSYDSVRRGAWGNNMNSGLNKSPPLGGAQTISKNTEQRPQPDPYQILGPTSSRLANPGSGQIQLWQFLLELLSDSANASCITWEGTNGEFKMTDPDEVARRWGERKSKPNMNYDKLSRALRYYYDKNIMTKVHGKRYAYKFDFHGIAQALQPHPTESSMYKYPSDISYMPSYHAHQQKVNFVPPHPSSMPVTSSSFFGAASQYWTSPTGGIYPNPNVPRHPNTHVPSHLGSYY
# Procedure, shortened: (§1)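 Human transcription factors were made in yeast as GST fusions, captured on glutathione beads and barcoded with DNA. With a tag-only sample included, the pool was incubated with 200 nmole of a random double-stranded 16-mer DNA library in Tris/NaCl/DTT/glycerol buffer at room temperature for 30 min, then crosslinked with 0.1% formaldehyde after washing, ligated by proximity, amplified and sequenced. For binding signal, each hexamer's read frequency for a factor is divided by its frequency for the tag-only sample.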
# [2] = molecular target: T2, ELK1 (Homo sapiens, UniProt P19419 1-428); conditions: protein: recombinant; tags: N-terminal GST; dsDNA, one strand shown
# T2 sequence: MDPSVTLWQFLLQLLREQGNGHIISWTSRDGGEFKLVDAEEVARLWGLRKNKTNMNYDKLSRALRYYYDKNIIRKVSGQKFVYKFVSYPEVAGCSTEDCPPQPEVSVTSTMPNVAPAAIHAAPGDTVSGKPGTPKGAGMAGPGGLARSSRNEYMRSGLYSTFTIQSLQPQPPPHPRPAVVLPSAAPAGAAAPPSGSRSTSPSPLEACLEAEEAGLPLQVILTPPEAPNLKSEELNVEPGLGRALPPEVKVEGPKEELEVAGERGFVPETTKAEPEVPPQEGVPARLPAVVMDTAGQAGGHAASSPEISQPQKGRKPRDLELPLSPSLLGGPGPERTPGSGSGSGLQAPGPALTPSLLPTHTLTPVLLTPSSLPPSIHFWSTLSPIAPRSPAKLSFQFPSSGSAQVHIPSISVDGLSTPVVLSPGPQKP
# Procedure, shortened: as §1
# [3] = molecular target: T3, GABPA (Homo sapiens, UniProt Q06546 1-454); conditions: protein: recombinant; tags: N-terminal GST; dsDNA, one strand shown
# T3 sequence: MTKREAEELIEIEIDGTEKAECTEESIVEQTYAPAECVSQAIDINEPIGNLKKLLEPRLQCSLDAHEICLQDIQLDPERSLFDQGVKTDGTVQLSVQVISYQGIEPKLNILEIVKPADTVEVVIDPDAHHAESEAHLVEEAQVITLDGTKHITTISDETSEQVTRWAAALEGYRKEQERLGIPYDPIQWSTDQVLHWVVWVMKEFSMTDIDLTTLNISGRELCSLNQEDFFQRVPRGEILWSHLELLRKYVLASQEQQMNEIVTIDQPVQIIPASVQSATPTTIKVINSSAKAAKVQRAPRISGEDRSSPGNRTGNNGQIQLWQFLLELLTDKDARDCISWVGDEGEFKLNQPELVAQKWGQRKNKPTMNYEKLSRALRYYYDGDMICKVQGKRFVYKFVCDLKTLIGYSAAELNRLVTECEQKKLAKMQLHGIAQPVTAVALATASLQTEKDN
# Procedure, shortened: as §1
# [4] = molecular target: T4, ERG (Homo sapiens, UniProt P11308 1-479); conditions: protein: recombinant; tags: N-terminal GST; dsDNA, one strand shown
# T4 sequence: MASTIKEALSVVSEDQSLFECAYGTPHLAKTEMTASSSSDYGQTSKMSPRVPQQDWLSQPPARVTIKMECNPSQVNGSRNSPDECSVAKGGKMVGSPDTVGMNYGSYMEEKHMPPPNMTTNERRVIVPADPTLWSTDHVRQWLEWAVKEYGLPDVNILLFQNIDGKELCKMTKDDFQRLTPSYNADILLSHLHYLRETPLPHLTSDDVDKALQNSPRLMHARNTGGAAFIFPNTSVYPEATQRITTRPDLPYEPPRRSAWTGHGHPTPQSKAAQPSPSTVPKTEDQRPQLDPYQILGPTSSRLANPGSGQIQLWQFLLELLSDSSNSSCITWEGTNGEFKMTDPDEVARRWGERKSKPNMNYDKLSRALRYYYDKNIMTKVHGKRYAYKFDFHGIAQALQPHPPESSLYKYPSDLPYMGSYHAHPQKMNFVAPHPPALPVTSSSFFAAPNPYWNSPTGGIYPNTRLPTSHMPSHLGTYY
# Procedure, shortened: as §1
# [5] = molecular target: ELF1 (Homo sapiens, UniProt P32519 1-619); conditions: protein: recombinant; tags: N-terminal GST; dsDNA, one strand shown
# Procedure, shortened: as §1
# [6] = molecular target: T5, EHF (Homo sapiens, UniProt Q9NZC4 1-300); conditions: protein: recombinant; tags: N-terminal GST; dsDNA, one strand shown
# T5 sequence: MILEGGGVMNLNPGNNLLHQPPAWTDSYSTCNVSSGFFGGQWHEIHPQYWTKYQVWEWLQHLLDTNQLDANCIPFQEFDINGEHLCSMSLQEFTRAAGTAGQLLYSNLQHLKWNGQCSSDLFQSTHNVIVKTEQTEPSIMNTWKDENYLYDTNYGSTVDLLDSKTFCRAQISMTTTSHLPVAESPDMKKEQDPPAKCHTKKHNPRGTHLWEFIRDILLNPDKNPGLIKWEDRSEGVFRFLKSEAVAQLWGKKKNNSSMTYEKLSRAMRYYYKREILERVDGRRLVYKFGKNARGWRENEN
# Procedure, shortened: as §1
# [7] = molecular target: SPI1 (Homo sapiens, UniProt P17947 1-270); conditions: protein: recombinant; tags: N-terminal GST; dsDNA, one strand shown
# Procedure, shortened: as §1
# [8] = molecular target: SPIB (Homo sapiens, UniProt Q01892 1-262); conditions: protein: recombinant; tags: N-terminal GST; dsDNA, one strand shown
# Procedure, shortened: as §1
# [9] = molecular target: T6, ELK3 (Homo sapiens, UniProt P41970 1-407); conditions: protein: recombinant; tags: N-terminal GST; dsDNA, one strand shown
# T6 sequence: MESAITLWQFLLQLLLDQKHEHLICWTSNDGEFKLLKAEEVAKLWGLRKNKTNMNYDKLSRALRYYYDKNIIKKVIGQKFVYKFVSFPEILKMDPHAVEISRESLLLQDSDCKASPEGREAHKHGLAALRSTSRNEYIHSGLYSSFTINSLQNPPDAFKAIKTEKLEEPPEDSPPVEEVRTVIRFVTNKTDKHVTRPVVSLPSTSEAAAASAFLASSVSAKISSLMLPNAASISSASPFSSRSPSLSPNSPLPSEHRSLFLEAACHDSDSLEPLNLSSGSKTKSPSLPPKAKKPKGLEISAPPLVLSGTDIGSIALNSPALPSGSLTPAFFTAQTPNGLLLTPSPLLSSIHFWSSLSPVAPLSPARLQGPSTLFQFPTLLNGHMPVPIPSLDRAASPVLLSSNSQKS
# Procedure, shortened: as §1
# [10] = molecular target: T7, FEV (Homo sapiens, UniProt Q99581 1-238); conditions: protein: recombinant; tags: N-terminal GST; dsDNA, one strand shown
# T7 sequence: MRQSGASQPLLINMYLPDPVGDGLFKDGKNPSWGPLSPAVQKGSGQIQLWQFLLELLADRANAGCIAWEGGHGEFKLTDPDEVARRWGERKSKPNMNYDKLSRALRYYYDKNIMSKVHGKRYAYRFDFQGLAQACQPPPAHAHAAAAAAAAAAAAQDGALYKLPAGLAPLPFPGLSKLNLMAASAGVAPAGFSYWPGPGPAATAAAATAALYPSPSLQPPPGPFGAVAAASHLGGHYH
# Procedure, shortened: as §1
# [11] = molecular target: ETV5 (Homo sapiens, UniProt P41161 1-510); conditions: protein: recombinant; tags: N-terminal GST; dsDNA, one strand shown
# Procedure, shortened: as §1
# [12] = molecular target: HSF1 (Homo sapiens, UniProt Q00613 1-529); conditions: protein: recombinant; tags: N-terminal GST; chain copies: 3; dsDNA, one strand shown
# Procedure, shortened: as §1
# [13] = molecular target: T8, SPIC (Homo sapiens, UniProt Q8N5J4 1-248); conditions: protein: recombinant; tags: N-terminal GST; dsDNA, one strand shown
# T8 sequence: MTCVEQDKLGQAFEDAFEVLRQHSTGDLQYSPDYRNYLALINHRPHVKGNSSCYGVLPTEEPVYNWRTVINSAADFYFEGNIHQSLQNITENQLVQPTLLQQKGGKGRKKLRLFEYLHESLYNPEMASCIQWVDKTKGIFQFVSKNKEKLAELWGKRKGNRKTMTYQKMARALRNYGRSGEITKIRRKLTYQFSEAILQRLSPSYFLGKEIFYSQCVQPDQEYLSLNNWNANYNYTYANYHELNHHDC
# Procedure, shortened: as §1
# [14] = molecular target: ELF4 (Homo sapiens, UniProt Q99607 1-663); conditions: protein: recombinant; tags: N-terminal GST; dsDNA, one strand shown
# Procedure, shortened: as §1
# [15] = molecular target: T9, ELK4 (Homo sapiens, UniProt P28324-2 1-405); conditions: protein: recombinant; tags: N-terminal GST; dsDNA, one strand shown
# T9 sequence: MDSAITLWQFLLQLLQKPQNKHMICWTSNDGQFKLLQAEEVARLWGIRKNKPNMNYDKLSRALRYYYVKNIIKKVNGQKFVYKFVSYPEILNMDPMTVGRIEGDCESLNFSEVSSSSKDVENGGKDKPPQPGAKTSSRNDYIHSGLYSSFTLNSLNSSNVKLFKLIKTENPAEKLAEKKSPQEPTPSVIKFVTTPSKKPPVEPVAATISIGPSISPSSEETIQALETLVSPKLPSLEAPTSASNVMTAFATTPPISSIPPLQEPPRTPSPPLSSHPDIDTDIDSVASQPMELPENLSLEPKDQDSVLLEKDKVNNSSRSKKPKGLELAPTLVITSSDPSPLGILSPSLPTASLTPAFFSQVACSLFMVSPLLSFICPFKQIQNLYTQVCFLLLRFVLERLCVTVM
# Procedure, shortened: as §1
# [16] = molecular target: T10, ETV2 (Homo sapiens, UniProt O00321 1-342); conditions: protein: recombinant; tags: N-terminal GST; dsDNA, one strand shown
# T10 sequence: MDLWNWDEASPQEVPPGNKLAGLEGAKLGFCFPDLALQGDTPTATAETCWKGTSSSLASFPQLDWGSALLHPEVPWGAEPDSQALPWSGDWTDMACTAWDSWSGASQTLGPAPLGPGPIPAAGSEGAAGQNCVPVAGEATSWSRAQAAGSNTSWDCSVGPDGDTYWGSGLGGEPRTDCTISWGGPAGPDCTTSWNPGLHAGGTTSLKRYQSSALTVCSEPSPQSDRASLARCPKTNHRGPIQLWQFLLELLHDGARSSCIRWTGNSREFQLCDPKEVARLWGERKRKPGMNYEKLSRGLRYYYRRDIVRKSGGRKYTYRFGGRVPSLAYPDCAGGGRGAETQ
# Procedure, shortened: as §1
# [17] = molecular target: T11, ELF3 (Homo sapiens, UniProt P78545 1-371); conditions: protein: recombinant; tags: N-terminal GST; dsDNA, one strand shown
# T11 sequence: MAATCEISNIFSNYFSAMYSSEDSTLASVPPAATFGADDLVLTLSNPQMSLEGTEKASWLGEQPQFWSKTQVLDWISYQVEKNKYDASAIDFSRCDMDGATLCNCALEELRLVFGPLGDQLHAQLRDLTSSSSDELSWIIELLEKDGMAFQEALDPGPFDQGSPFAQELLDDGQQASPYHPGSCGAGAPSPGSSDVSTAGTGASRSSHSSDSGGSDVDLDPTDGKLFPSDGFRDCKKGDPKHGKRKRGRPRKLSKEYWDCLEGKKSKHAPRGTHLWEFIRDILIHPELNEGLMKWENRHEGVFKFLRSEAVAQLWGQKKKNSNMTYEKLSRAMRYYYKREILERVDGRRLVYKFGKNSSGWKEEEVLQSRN
# Procedure, shortened: as §1
# [18] = molecular target: CRX (Homo sapiens, UniProt O43186 1-299); conditions: protein: recombinant; tags: N-terminal GST; dsDNA, one strand shown
# Procedure, shortened: as §1
# [19] = molecular target: ETV1 (Homo sapiens, UniProt P50549 1-477); conditions: protein: recombinant; tags: N-terminal GST; dsDNA, one strand shown
# Procedure, shortened: as §1
# CRX, sequence (O43186 whole entry): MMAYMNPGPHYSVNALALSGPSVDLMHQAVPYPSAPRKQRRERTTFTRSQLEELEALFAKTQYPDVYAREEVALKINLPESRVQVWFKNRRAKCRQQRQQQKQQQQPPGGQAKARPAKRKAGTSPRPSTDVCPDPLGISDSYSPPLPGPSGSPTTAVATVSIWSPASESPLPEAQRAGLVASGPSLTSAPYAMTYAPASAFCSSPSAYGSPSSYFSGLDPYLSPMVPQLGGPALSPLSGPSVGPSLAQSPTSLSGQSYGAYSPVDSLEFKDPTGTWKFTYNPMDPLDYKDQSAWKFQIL
# ETV5, sequence (P41161 whole entry): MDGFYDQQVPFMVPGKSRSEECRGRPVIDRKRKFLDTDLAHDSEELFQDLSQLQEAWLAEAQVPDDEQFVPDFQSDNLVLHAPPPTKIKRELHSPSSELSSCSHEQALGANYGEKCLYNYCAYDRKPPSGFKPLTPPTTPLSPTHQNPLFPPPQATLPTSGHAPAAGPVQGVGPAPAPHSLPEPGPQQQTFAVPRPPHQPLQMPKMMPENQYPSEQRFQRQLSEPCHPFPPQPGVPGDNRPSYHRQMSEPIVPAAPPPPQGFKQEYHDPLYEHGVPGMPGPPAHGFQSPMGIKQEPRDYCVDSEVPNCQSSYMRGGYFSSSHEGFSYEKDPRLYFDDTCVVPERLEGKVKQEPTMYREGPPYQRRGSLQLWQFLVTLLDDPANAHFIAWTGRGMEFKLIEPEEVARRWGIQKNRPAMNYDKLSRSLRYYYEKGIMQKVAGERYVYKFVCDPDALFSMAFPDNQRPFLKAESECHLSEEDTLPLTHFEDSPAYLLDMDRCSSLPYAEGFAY
# ETV1, sequence (P50549 whole entry): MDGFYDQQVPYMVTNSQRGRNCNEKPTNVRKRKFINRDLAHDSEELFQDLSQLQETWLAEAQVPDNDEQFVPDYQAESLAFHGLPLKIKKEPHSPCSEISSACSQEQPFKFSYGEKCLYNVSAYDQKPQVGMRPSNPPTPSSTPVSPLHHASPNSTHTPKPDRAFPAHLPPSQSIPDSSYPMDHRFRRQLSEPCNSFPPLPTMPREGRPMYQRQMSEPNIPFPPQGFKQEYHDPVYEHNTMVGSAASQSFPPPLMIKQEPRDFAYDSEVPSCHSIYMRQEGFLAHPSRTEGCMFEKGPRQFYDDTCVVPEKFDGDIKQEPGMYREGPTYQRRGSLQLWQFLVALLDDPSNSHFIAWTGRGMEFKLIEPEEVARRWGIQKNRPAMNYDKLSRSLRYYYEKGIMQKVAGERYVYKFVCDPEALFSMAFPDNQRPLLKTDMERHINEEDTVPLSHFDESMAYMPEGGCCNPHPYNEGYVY
# ELF4, sequence (Q99607 whole entry): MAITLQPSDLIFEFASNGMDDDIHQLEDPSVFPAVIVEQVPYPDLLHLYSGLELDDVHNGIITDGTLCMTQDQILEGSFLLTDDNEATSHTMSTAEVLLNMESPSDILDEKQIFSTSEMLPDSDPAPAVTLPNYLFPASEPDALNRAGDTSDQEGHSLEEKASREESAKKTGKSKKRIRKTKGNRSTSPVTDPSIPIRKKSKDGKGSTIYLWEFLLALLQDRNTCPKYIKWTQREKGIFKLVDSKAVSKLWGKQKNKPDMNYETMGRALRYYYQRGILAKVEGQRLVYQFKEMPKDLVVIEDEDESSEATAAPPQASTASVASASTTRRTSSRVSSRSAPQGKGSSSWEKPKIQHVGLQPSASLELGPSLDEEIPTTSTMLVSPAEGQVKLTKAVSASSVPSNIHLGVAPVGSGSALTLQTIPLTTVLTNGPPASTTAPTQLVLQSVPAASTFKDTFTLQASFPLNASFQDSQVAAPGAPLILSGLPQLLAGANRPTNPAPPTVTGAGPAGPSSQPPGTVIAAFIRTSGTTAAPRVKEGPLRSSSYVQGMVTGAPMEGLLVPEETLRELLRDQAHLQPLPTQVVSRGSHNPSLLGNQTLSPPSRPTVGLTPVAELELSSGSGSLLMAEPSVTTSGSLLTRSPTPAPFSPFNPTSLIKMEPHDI
# SPIB, sequence (Q01892 whole entry): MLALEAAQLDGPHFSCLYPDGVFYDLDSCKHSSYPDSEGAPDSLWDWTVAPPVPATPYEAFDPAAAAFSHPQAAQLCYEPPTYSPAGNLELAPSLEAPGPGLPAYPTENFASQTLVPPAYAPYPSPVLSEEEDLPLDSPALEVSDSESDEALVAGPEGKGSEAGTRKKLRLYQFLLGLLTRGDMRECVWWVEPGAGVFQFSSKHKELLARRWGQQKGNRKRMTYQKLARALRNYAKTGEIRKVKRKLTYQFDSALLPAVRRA
# ELF1, sequence (P32519 whole entry): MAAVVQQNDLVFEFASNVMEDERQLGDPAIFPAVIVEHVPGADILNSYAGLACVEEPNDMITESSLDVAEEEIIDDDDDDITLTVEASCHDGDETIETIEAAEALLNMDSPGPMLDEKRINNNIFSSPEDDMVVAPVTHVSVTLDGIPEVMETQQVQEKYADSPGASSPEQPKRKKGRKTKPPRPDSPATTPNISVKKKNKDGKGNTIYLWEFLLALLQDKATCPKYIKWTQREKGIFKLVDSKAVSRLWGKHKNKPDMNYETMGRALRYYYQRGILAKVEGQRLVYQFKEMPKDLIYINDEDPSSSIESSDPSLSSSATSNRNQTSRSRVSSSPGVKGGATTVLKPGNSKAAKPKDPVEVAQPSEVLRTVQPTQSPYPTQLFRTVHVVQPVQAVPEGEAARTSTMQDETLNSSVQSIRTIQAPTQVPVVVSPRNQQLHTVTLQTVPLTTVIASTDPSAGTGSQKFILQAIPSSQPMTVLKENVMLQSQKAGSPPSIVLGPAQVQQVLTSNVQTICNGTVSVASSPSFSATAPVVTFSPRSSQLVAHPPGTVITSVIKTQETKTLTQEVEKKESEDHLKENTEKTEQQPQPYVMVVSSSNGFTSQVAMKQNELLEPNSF
# HSF1, sequence (Q00613 whole entry): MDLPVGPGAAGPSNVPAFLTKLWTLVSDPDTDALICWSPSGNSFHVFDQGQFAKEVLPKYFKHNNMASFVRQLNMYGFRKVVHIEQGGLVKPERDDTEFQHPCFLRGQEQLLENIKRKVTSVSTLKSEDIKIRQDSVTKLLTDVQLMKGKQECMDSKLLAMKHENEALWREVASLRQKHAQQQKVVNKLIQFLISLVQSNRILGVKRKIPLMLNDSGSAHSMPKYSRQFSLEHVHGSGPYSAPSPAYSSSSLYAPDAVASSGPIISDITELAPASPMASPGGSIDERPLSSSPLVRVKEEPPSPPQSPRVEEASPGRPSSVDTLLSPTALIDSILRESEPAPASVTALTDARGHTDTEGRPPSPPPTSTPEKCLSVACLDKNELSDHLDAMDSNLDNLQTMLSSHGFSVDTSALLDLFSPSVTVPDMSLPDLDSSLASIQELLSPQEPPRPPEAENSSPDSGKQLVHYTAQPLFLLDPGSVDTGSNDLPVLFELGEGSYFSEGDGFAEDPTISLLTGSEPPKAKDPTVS
sequence,measurement,setting,value
AACGAA,binding signal,[1],"1.07 fold enrichment (6-mer frequency, TF over GST control)"
same,binding signal,[2],"1.14 fold enrichment (6-mer frequency, TF over GST control)"
same,binding signal,[3],"1.15 fold enrichment (6-mer frequency, TF over GST control)"
same,binding signal,[4],"1.15 fold enrichment (6-mer frequency, TF over GST control)"
same,binding signal,[5],"1.18 fold enrichment (6-mer frequency, TF over GST control)"
same,binding signal,[6],"1.15 fold enrichment (6-mer frequency, TF over GST control)"
same,binding signal,[7],"1.14 fold enrichment (6-mer frequency, TF over GST control)"
same,binding signal,[8],"1.19 fold enrichment (6-mer frequency, TF over GST control)"
same,binding signal,[9],"1.13 fold enrichment (6-mer frequency, TF over GST control)"
same,binding signal,[10],"1.15 fold enrichment (6-mer frequency, TF over GST control)"
same,binding signal,[11],"1.22 fold enrichment (6-mer frequency, TF over GST control)"
same,binding signal,[12],"1.33 fold enrichment (6-mer frequency, TF over GST control)"
same,binding signal,[13],"1.2 fold enrichment (6-mer frequency, TF over GST control)"
same,binding signal,[14],"1.1 fold enrichment (6-mer frequency, TF over GST control)"
same,binding signal,[15],"1.13 fold enrichment (6-mer frequency, TF over GST control)"
same,binding signal,[16],"1.11 fold enrichment (6-mer frequency, TF over GST control)"
same,binding signal,[17],"1.19 fold enrichment (6-mer frequency, TF over GST control)"
same,binding signal,[18],"1.08 fold enrichment (6-mer frequency, TF over GST control)"
same,binding signal,[19],"1.09 fold enrichment (6-mer frequency, TF over GST control)"
